Measurements reported in PubChem BioAssay (NCI).
Values joined by “and” are separate entries in the source; they are usually repeats but may differ in a detail not shown here. Equal values may be shown once. About 79,000 compounds went through this panel and 15% of them were active in at least one assay; those are over-represented in the sample as a whole. Cut-off read from the data, not from the text of the source: active = growth inhibition above about 70%; inactive = the rest.

What was measured:
[1] = NCI Yeast Anticancer Drug Screen. Data for the rad50 strain (AID 155);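 note: 0% = growth of vehicle-only cultures of the same strain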; settings: S. cerevisiae rad50 strain growth inhibition, stronger effect = higher value; at 50.0 µM unless noted
Method in brief: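 Compounds were tested on a yeast strain with an engineered DNA damage repair alteration; the reported value is growth inhibition normalised to vehicle treatment.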

[2] = NCI Yeast Anticancer Drug Screen. Data for the mec2-1 strain (AID 157); settings: S. cerevisiae mec2-1 strain, stronger effect = higher value; at 50.0 µM unless noted
Method in brief: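 Growth inhibition is read against vehicle-treated controls after compound exposure of the mec2-1 yeast strain, which is defective in DNA damage repair or cell cycle control.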

[3] = NCI Yeast Anticancer Drug Screen. Data for the sgs1 mgt1 strain (AID 161);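 note: 0% = growth of cultures given vehicle only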; settings: S. cerevisiae sgs1 mgt1 strain, stronger effect = higher value; at 50.0 µM unless noted
Method in brief: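 Percent growth inhibition was derived by comparing compound-exposed mutant yeast with vehicle-exposed cultures. The strain carries alterations in DNA damage repair.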

[4] = NCI Yeast Anticancer Drug Screen. Data for the cln2 rad14 strain (AID 165);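 note: 0% = growth equal to vehicle treated cultures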; settings: S. cerevisiae cln2 rad14 strain, stronger effect = higher value; at 50.0 µM unless noted
Method in brief: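 Growth inhibition, relative to vehicle-treated controls, is the read-out. The test organism is a yeast strain with defined genetic alterations, cln2 rad14.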

[5] = NCI Yeast Anticancer Drug Screen. Data for the bub3 strain (AID 167); settings: S. cerevisiae bub3 mutant strain, stronger effect = higher value; at 50.0 µM unless noted
Method in brief: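 Growth of a checkpoint-deficient yeast mutant is measured after compound exposure. Values represent inhibition relative to vehicle.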

[6] = NCI Yeast Anticancer Drug Screen. Data for the mlh1 rad18 strain (AID 175); settings: S. cerevisiae mlh1 rad18 strain growth inhibition, stronger effect = higher value; at 50.0 µM unless noted
Method in brief: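 Cells of a genetically altered yeast strain, deficient in DNA damage repair, were treated with compound. Their growth was then compared with that of vehicle-treated cultures to give inhibition.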

Measured: growth inhibition

NN=C(c1ccc([N+](=O)[O-])cc1)c1ccc([N+](=O)[O-])cc1
inactive: [1] -3.3% | [2] 0.55% | [3] -25.6% | [4] -9.65% | [5] 27% | [6] -0.7%

CCOC(=O)c1sc2c(c1OC(=O)c1ccc(OC)cc1)c(=O)n(-c1ccccc1)c(=S)n2-c1ccccc1
inactive: [1] 39.5% | [2] 9.65% | [3] 23.4% | [4] 17.5% | [5] 31% | [6] 38.4%

O=C(Nc1ccc(S(=O)(=O)NC2CCCCC2)cc1)Oc1ccccc1C(=O)O
inactive: [1] 49% | [2] -1.65% | [3] 39.9% | [4] 26.1% | [5] 16.1% | [6] 32.1%

CC(=O)OCCOCNC(=S)N/N=C(\C)c1ccco1
inactive: [1] -19.9% | [2] -8.3% | [3] 3.4% | [4] 3.8% | [5] -4.95% | [6] -11.9%

CNC(=O)N(C)Cc1ccccc1
inactive: [1] 12.7% | [2] -12.8% | [3] 2.75% | [4] -98.7% | [5] -13.6% | [6] -11.2%

CC(C)c1ccccc1NC(=O)CCC(=O)NN
inactive: [1] -11.1% | [2] -7.95% | [3] -7.95% | [4] 6.1% | [5] -17.8% | [6] -11.7%

CC(=O)Nc1cc([N+](=O)[O-])cc([N+](=O)[O-])c1O
inactive: [1] -7.5% | [2] -6.95% | [3] -1.6% | [4] -24.8% | [5] -10.8% | [6] 7.2%

Cc1c(SC(Cl)(Cl)Cl)cc([N+](=O)[O-])c(N(C)C)c1[N+](=O)[O-]
inactive: [1] 13.5% | [2] 24.9% | [3] 34.6% | [4] -43.9% | [5] 6.45% | [6] 10%

Cc1cccc2c1/C(=C1/c3ccccc3C(=O)c3cccc(C)c31)c1ccccc1C2=O
inactive: [1] -4.85% | [2] -24.1% | [3] -3.45% | [4] 14.3% | [5] -1.2% | [6] -6.15%

CC(=O)Oc1c(C)c2c(c3ncccc13)OC(C)C2 (stereo not given)
inactive: [1] 39.2% | [2] 14.1% | [3] 32.4% | [4] 19.1% | [5] 40.1% | [6] 34.8%

COc1cc(CCCC(C(=O)O)C(=O)O)cc(OC)c1OC
inactive: [1] 14.2% | [2] -13.3% | [3] -11.9% | [4] 15.8% | [5] -0.9% | [6] 11.7%

O=C(CCCN1CCC2(CC1)CC(=O)N(N1CCOCC1)C2=O)c1ccc(F)cc1
inactive: [1] -4.65% | [2] 6.1% | [3] 2.75% | [4] 4.5% | [5] -3.4% | [6] 14.9%

Cc1ccc(S(=O)(=O)N2CCC(CCl)N(S(=O)(=O)c3ccc(C)cc3)CC2CCl)cc1 (stereo not given)
inactive: [1] 18.1% | [2] 3.6% | [3] 0.95% | [4] -9.05% | [5] 3.45% | [6] 7.8%

c1ccc(Nc2ccccc2)cc1 (tested in a mixture with another compound)
inactive: [1] 3.1% | [2] 20.2% | [3] 1.95% | [4] 1.6% | [5] 38.7% | [6] 9.8%

O=C(O)c1ccc(P(=O)(O)O)cc1[N+](=O)[O-]
inactive: [1] 26.4% | [2] 9.65% | [3] -9.45% | [4] 1.75% | [5] 4.25% | [6] -7%

O=C(CCl)Oc1ccc2ccccc2c1
inactive: [1] 27.1% | [2] -2.05% | [3] -8.05% | [4] 8.25% | [5] 13.1% | [6] 31.4%

COc1ccc(C(=O)/C=C/c2ccc(OCC#N)cc2)cc1OC
inactive: [1] -39.5% | [2] -61.4% | [3] -38.5% | [4] -30.2% | [5] -33% | [6] -54.1%

Cc1cccc(C(C)C)c1N1C(=O)C(=O)C(c2nc3ccccc3o2)C(=O)C1=O
inactive: [1] -5.85% | [2] 2.15% | [3] 16.1% | [4] 39.1% | [5] 16.5% | [6] 31.2%

N#Cc1c(O)c(N=Nc2ccc(Cl)cc2)c(=O)n2c1[nH]c1ccccc12
inactive: [1] 11.6% | [2] 14.2% | [3] 21.2% | [4] 28.9% | [5] 10.5% | [6] 18.7%

COc1ccc(C(=O)c2ccc(Br)s2)cc1
inactive: [1] 5.9% | [2] -6.65% | [3] 12.8% | [4] -14.4% | [5] 13.8% | [6] 33%

N#CC(C(=O)CCC(=O)C(C#N)c1ccccc1)c1ccccc1 (stereo not given)
inactive: [1] -26.4% | [2] -14.8% | [3] 1.2% | [4] 5.9% | [5] 6.45% | [6] -6.4%

O=C1c2ccccc2C(=O)N1CN1C(=O)c2ccccc2S1(=O)=O
inactive: [1] 24.1% | [2] 15.6% | [3] 29.4% | [4] 24.2% | [5] 19.4% | [6] 34.9%

O=C1CSC2=NCCN12
inactive: [1] 14.8% and 22.8% | [2] -3.6% and -15.3% | [3] -5.25% and 6.8% | [4] 1.5% and 3.2% | [5] 1.55% and -11.9% | [6] 21.3% and 18.8%

CCOC(=O)Nc1nc2ccccc2n1CN1CCCC1
inactive: [1] -4.7% | [2] -17.9% | [3] -11.3% | [4] 3.65% | [5] 22.4% | [6] 18.8%

COc1c(OC(C)=O)ccc(/C=C2\N=C(C)OC2=O)c1[N+](=O)[O-]
inactive: [1] -8.3% | [2] -4.75% | [3] 5.25% | [4] 16.5% | [5] 11.1% | [6] 9.2%

O=C(Oc1cccc(O)c1)c1ccccc1
inactive: [1] -7.25% | [2] 11% | [3] -9.15% | [4] -18.8% | [5] 19.9% | [6] -6.1%

CS/C(C)=N/OC(=O)NCCCCNc1ccc(N=[N+]=[N-])cc1
inactive: [1] 13.9% | [2] -4.15% | [3] 5.4% | [4] 36.7% | [5] 4.5% | [6] 0.6%

COC1CN(C(C)(C)C)C1
inactive: [1] 2.65% | [2] 6.15% | [3] -1.2% | [4] 2.65% | [5] 6.6% | [6] 0.95%

CC(CC(=O)O)(CC(=O)O)C(=O)O
inactive: [1] 16.1% | [2] -17.9% | [3] -28.9% | [4] 12.6% | [5] -29.4% | [6] -22.9%

COc1cc(CNc2ccccc2)ccc1O
inactive: [1] -15.2% | [2] 6.1% | [3] -16.9% | [4] -8.1% | [5] 10.9% | [6] -8.4%

CC1(CI)COC(c2ccccc2)(C2CCCCC2)OC1 (stereo not given)
inactive: [1] 2.95% | [2] -5.15% | [3] 5.2% | [4] 35.3% | [5] -16.2% | [6] 15.9%

Cc1ccc(NC(=O)Oc2ccc(C(C)(C)C)cc2)cc1NC(=O)Oc1ccc(C(C)(C)C)cc1
inactive: [1] -14.4% | [2] -29.4% | [3] -6.35% | [4] -4.75% | [5] 10.7% | [6] -18.6%

COc1ccc(C(=O)CCC2(C)OCCO2)cc1OC
inactive: [1] 27.3% | [2] 5.8% | [3] 18.9% | [4] 8.4% | [5] 21.9% | [6] 17.5%

CCCN(CCC)CC(O)c1ccc(Cl)c2ccccc12 (stereo not given)
inactive: [1] 1.85% | [2] -30.1% | [3] 21.1% | [4] -35.3% | [5] -17.9% | [6] -9.55%

CCOCc1cccc2ccccc12
inactive: [1] -13.6% | [2] -33.9% | [3] -14.9% | [4] 9% | [5] -6.55% | [6] -23.9%

COC1CCC(/C=C(\C#N)C2CCC(C)CC2)CC1 (stereo not given)
inactive: [1] 18.3% | [2] 22.1% | [3] 43.9% | [4] 12.1% | [5] 30.2% | [6] 30.6%

C=C(C)C1CC[C@@](C)(O)[C@H](C#N)C1 (stereo not given in full)
inactive: [1] 6.15% | [2] -15.7% | [3] -22.8% | [4] -12.2% | [5] -38.5% | [6] -44%

N.N.N.N.O=C(O)C1OCCOCCOC(C(=O)O)C(C(=O)O)OCCOCCOC1C(=O)O.[Pt+2].[Pt+2] (stereo not given)
inactive: [1] -33.2% | [2] -14% | [3] -12.5% | [4] -26.1% | [5] -13.5% | [6] -9.2%

CN(C)CCS(=O)(=O)c1ccc(Cl)cc1
inactive: [1] 38.9% | [2] 14.6% | [3] 14.4% | [4] 16.5% | [5] 9.85% | [6] 20.6%

COC(=O)C1(CC(=O)c2c(C)[nH]c3ccccc23)NC(=S)NC(=O)C1C#N (stereo not given)
inactive: [1] -6.35% | [2] 14.7% | [3] -21.1% | [4] -5.15% | [5] -11.1% | [6] 26.4%
